Source: PubChem BioAssay (NCI)
Compounds without any hit were thinned out: in the full panel of roughly 79,000, 15% have a hit. No stated cut-off is given here; in the data, active means growth inhibition above about 70%; inactive means the rest.

Tests used:
[1] = NCI Yeast Anticancer Drug Screen. Data for the rad50 strain (AID 155);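 further: 0% = growth of vehicle-only cultures of the same strain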; conditions: S. cerevisiae rad50 strain growth inhibition; at 50.0 µM; active compounds read high
Method in brief: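 Yeast carrying a defined DNA repair defect were exposed to test compounds, and growth was compared with vehicle-treated controls to give percent inhibition.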

[2] = NCI Yeast Anticancer Drug Screen. Data for the mec2-1 strain (AID 157); conditions: S. cerevisiae mec2-1 strain, at 50.0 µM, active compounds read high
Method in brief: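 Mutant yeast (mec2-1) grown with compound; growth inhibition relative to vehicle control reported.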

[3] = NCI Yeast Anticancer Drug Screen. Data for the sgs1 mgt1 strain (AID 161);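 further: 0% = growth of cultures given vehicle only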; conditions: S. cerevisiae sgs1 mgt1 strain, at 50.0 µM, active compounds read high
Method in brief: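 This yeast growth screen uses a strain with defined DNA-repair lesions; compound-treated growth is compared with vehicle-treated growth.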

[4] = NCI Yeast Anticancer Drug Screen. Data for the cln2 rad14 strain (AID 165);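 further: 0% = growth equal to vehicle treated cultures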; conditions: S. cerevisiae cln2 rad14 strain, at 50.0 µM, active compounds read high
Method in brief: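 Readout is yeast growth inhibition versus vehicle-treated controls, using a strain with cln2 and rad14 alterations exposed to compound.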

[5] = NCI Yeast Anticancer Drug Screen. Data for the bub3 strain (AID 167); conditions: S. cerevisiae bub3 mutant strain, at 50.0 µM, active compounds read high
Method in brief: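 Compounds were applied to a genetically altered yeast strain carrying a cell-cycle control defect. Growth inhibition was scored against vehicle-treated controls.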

[6] = NCI Yeast Anticancer Drug Screen. Data for the mlh1 rad18 strain (AID 175); conditions: S. cerevisiae mlh1 rad18 strain growth inhibition; at 50.0 µM; active compounds read high
Method in brief: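 Genetically defined yeast (DNA repair-deficient) exposed to compounds; growth inhibition determined relative to vehicle.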

Measured: growth inhibition

O=C(NNc1ccccc1)NNc1ccccc1
inactive: [1] 32.8% | [2] 21.4% | [3] 45.3% | [4] 46.3% | [5] 20.8% | [6] 29.8%

CC(C)CCCOC(=O)c1ccccc1
inactive: [1] 3.05% | [2] -6.5% | [3] -1.65% | [4] -3.2% | [5] 21.6% | [6] -1%

CCOC(=O)c1ccc(NC(=O)Nc2ccc(F)c([N+](=O)[O-])c2)cc1
inactive: [1] 7.3% | [2] 46.1% | [3] 46.5% | [4] 7% | [5] 28.9% | [6] 23.6%

CC(=O)OC1(C)N=NC2(CCCCC2)O1 (stereo unspecified)
inactive: [1] 3.45% | [2] -22.4% | [3] -37.1% | [4] 7.5% | [5] -12.1% | [6] -12.3%

C=CCN1C(=O)/C(=C/c2ccc(OCC(=O)O)cc2)SC1=S
inactive: [1] 5.7% | [2] -11.2% | [3] 0.05% | [4] -46.6% | [5] -1% | [6] -13.8%

CC1(C)CCC(=O)OC1C[N+](=O)[O-] (stereo unspecified)
inactive: [1] 39.8% | [2] -10.8% | [3] 24.2% | [4] 11.8% | [5] 0.3% | [6] 39.4%

CS(=O)(=O)C(c1nc2n(c1O)/C(=N/C(=O)Nc1ccc(Cl)cc1)N=N2)c1nc2n(c1O)/C(=N/C(=O)Nc1ccc(Cl)cc1)N=N2
inactive: [1] -14.9% | [2] 4.5% | [3] -8.5% | [4] -16.3% | [5] 1.3% | [6] -1.15%

CC(C)C(=O)OCC1OC(n2cnc3c(=S)nc[nH]c32)C(OC(=O)C(C)C)C1OC(=O)C(C)C (stereo unspecified)
inactive: [1] -6.8% | [2] 2.2% | [3] 2.4% | [4] -13.4% | [5] -9.55% | [6] 2.1%

C#C[C@@H](CCCC)OC(=O)N[C@H](C)c1ccccc1
inactive: [1] 58.9% | [2] 49.6% | [3] 64.5% | [4] -11.6% | [5] 22.5% | [6] 16.1%

C/C(=N\NC(N)=S)c1sc(-n2nc(-c3ccccc3)cc2-c2ccccc2)nc1C
inactive: [1] 4.65% | [2] -18.2% | [3] 12.2% | [4] 0.25% | [5] 26.6% | [6] 15.7%

c1ccc2c(c1)c1c(n2CCOCCN2CCCCC2)CCCC1
inactive: [1] 33.9% | [2] 19.9% | [3] 29.3% | [4] 28.1% | [5] 28.4% | [6] 19.8%

CC(=O)Nc1ccc(S(=O)(=O)NNc2nc(N3CCCC3)nc(N3CCCC3)n2)cc1
inactive: [1] 1.7% | [2] -8.1% | [3] -14.4% | [4] 1.8% | [5] -1.25% | [6] 2.15%

C[n+]1cn(C2=C([O-])c3ccccc3C(=O)/C2=N\S(=O)(=O)c2ccccc2)c2ccccc21
inactive: [1] 0.95% | [2] 4.8% | [3] 2.4% | [4] -0.6% | [5] 4.35% | [6] -28.9%

C[n+]1ccc2c(Br)cccc2c1
inactive: [1] -1.8% | [2] -14.9% | [3] -6.45% | [4] -12.7% | [5] -1% | [6] 13.5%

COc1ccc2cc(NC(=O)N/N=C\c3ccc(Cl)cc3)ccc2c1
inactive: [1] 33.2% | [2] 8.9% | [3] 26.9% | [4] 4.4% | [5] 27% | [6] 30.4%

NCC(O)C(F)(F)F (stereo unspecified)
inactive: [1] -5.2% | [2] -7.9% | [3] -27.3% | [4] -15.1% | [5] 1.75% | [6] -14.5%

COc1ccc(CC2c3cc(OC)c(OC)cc3CCN2C(=O)OCc2ccccc2)cc1OC (stereo unspecified)
inactive: [1] 25.3% | [2] -4.1% | [3] 2.35% | [4] 19.6% | [5] 8.65% | [6] 12.1%

Cc1ccc([N+](=O)[O-])cc1NC(=O)C(=O)C1CCC2=C(Sc3ccccc3N2)C1=O (stereo unspecified)
inactive: [1] 0.5% | [2] -16.9% | [3] -9.45% | [4] -17.9% | [5] -0.4% | [6] -5.85%

O=C(c1ccco1)C(O)c1ccccc1 (stereo unspecified)
inactive: [1] 1.3% | [2] 8.9% | [3] -2.6% | [4] -2.55% | [5] -11.9% | [6] 5.95%

Cc1c(C(=O)Nc2ccc(Cl)c(C(F)(F)F)c2)oc2cc(O)ccc2/c1=N\NC(N)=S
inactive: [1] -12.3% | [2] -14.4% | [3] -23.6% | [4] -7.85% | [5] -7.35% | [6] -17.4%

Cc1nnc(N/N=C/c2ccccc2)n1/N=C\c1ccccc1
inactive: [1] 8.05% | [2] 17.1% | [3] -5.8% | [4] 10.2% | [5] 4.85% | [6] -25.4%

COc1cc(Cl)ccc1NC(=O)Oc1ccc2ccccc2c1
inactive: [1] 11.8% | [2] 14.2% | [3] 13% | [4] 9.2% | [5] 14.4% | [6] 9.4%

CCC(C)(O)CCc1ccccc1 (stereo unspecified)
inactive: [1] -17.5% | [2] -42.6% | [3] -64.2% | [4] 2.55% | [5] -36.3% | [6] -5%

COc1ccc(C(=O)C2CCC(C(=O)O)C2)cc1 (stereo unspecified)
inactive: [1] -25.4% | [2] -27.9% | [3] -5.35% | [4] -6.35% | [5] -21.9% | [6] -13.2%

CC(C)CN1CC(=O)N2Cc3ccccc3CN2C(=O)C1
inactive: [1] -28.6% | [2] -10.2% | [3] -17.4% | [4] -4.95% | [5] -1.3% | [6] -2.5%

CCOc1ccc(/C=C2\N=C(c3cccc(Cl)c3)OC2=O)cc1
inactive: [1] 12.2% | [2] 15.3% | [3] 22.1% | [4] 19.6% | [5] 17.2% | [6] 13.7%

CC1OC(O[C@H]2CC[C@]3(C)[C@H]4CC=C5[C@@H]6[C@@H](C)[C@H](C)CC[C@]6(C(=O)O)CC[C@@]5(C(=O)O)[C@]4(C)CC[C@H]3C2(C)C)C(O)C(O)C1O (stereo partly specified)
inactive: [1] -17.5% | [2] -9.8% | [3] -10.6% | [4] -5.7% | [5] -13.7% | [6] -58.5%

CCN(CC)CC(=O)N1CCc2c([nH]c3ccccc23)C1c1cccnc1 (stereo unspecified)
inactive: [1] -40.1% | [2] -21.4% | [3] -11.6% | [4] -5.95% | [5] -35.5% | [6] -34.5%

CSCCC(NC(=O)CCCOc1ccc(Cl)cc1C)C(=O)O (stereo unspecified)
inactive: [1] 1.8% | [2] -12% | [3] 3.85% | [4] -29.9% | [5] -0.9% | [6] -5.25%

CCCC(=O)Nc1ccccc1
inactive: [1] 18.1% | [2] -15.8% | [3] 8.75% | [4] 7% | [5] -4.75% | [6] 19.6%

Cc1cccc2sc(=S)[nH]c12
inactive: [1] 35% | [2] 18.6% | [3] 28.9% | [4] 19.9% | [5] 29.8% | [6] 30.6%

ClCc1nn(-c2ccccc2)c(CCl)c1CCl
inactive: [1] 46.6% | [2] 14.3% | [3] 18.4% | [4] -1.45% | [5] 8.25% | [6] -4.55%

O=C(O)c1cc(N=Nc2ccc([N+](=O)[O-])cc2S(=O)(=O)O)ccc1O
inactive: [1] -6% | [2] -2.35% | [3] 24.3% | [4] 16.1% | [5] -19.8% | [6] -9.75%

Nc1c(S(=O)(=O)O)cc(S(=O)(=O)O)c2ccc(N=Nc3ccccc3)c(O)c12
inactive: [1] 7.15% | [2] 0.9% | [3] -10.8% | [4] -3.05% | [5] -8.7% | [6] -15.7%

CC(C)=CC1C(CO)C1(C)C (stereo unspecified)
inactive: [1] -7.8% | [2] -17.2% | [3] 23.8% | [4] -16.6% | [5] -6.25% | [6] -16.9%

OCCSCc1ccccc1
inactive: [1] 29.6% | [2] 0.3% | [3] -6.1% | [4] 7.2% | [5] -13.7% | [6] -1.3%

NC(Cc1c[nH]c2ccc(F)cc12)C(=O)O (stereo unspecified)
inactive: [1] -4.35% | [2] -17.5% | [3] -29.8% | [4] -37% | [5] -14.4% | [6] 4.15%

O=C(Nc1ccccc1F)Oc1ccc(Cl)cc1Cl
inactive: [1] 26.8% | [2] 14.7% | [3] 20.5% | [4] 26.8% | [5] 19.4% | [6] 13.2%

CC(C)N(C(=O)c1cccc2ccccc12)C(C)C
inactive: [1] 16.4% | [2] 6.95% | [3] 8.35% | [4] 4.55% | [5] 8% | [6] 32.2%

Clc1ccc2c(c1)nc(-c1ccccn1)n2CCc1ccncc1
inactive: [1] 3.75% | [2] 0.05% | [3] 2.4% | [4] -16.4% | [5] -13.4% | [6] 13.8%

NC(CS)=NCCc1nc2ccccc2[nH]1
inactive: [1] 12.6% | [2] 9.95% | [3] -0.2% | [4] -2.85% | [5] 7.6% | [6] 4.3%
